Measured potencies and affinities stand elsewhere. Active and inactive are the calls of the source.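 How the source made its calls: active means fitted half-maximal concentration for loss of cell signal no higher than twice the top valid tested concentration; inconclusive means flat curve at 30 to 70% inhibition, or poor fit; inactive means flat within 30%, signal rise, or potency above limit.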
Test: MDA-MB-231 cell growth inhibition, dose response, cytotoxicity control for RAD54 inhibitor project, CellTiter-Glo luminescence, cherry-pick (AID 651692);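 further: more negative values mean stronger loss of viable cell signal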
Conditions: MDA-MB-231 viability, 24 h; series mostly up to 26 µM

| SMILES | outcome |
| --- | --- |
| COc1ccc2c(c1)c1ncn(CCN3CCCCC3)c(=O)c1n2C | inactive |
| CCN(CC)CCN(C(=O)C1=COCCO1)c1nc2c(OC)ccc(OC)c2s1 | inactive |
| Cn1c(NCCN2CCCC2)nc2cc(-c3ccccc3)sc2c1=O | inactive |
| O=c1cc(CSc2n[nH]c(=O)n2C2CC2)c2ccc(O)cc2o1 | inactive |
| CCCN1CCN(CCCNC(=O)c2cc3c(=O)n(C)c4ccccc4c3n2C)CC1 | inactive |
| Cc1cccc(-c2nc(NCCCN(C)C)c3ccccc3n2)c1 | inactive |
| OCCCNc1c2ccccc2nc2ccccc12 | inactive |
| O=c1c2ccccc2sc2ccc(NCCCN3CCOCC3)cc12 | inactive |
| Cc1ccnc(SCC(=O)Nc2sc3c(c2C#N)CCC(C(C)(C)C)C3)n1 (stereo unspecified) | inactive |
| N=c1c(C(=O)NCCN2CCOCC2)cc2c(=O)n3ccccc3nc2n1CCCN1CCOCC1 | inactive |
| Cc1ccc2nc3c(c(Nc4ccc(O)cc4)c2c1)CCC3 | inactive |
| C(=C/c1nccc2c1[nH]c1ccccc12)/c1ccc2c(c1)OCO2 | inactive |
| CCN1CCN(C(=S)Nc2ccc3nc(N4CCN(C)CC4)cc(C)c3c2)CC1 | inactive |
| COc1ccc(OC)c2c(C)cc(NCCN3CCOCC3)nc12 | inactive |
| CN1CCN(CCCNC(=O)c2cc3c(=O)oc4ccccc4c3s2)CC1 | inactive |
| Cc1ccc(-c2nc(NCCCO)c3ccccc3n2)cc1 | inactive |
| COc1ccc(-c2nc(NCCCN(C)C)c3ccccc3n2)cc1 | inactive |
| Cc1cc(N2CCN(C)CC2)nc2ccc(NC(=S)NCCCN3CCN(C)CC3)cc12 | inactive |
| NCc1csc(Nc2nncc3ccccc23)n1 | inactive |
| CN(C)CCCN(C(=O)CCOc1ccccc1)c1nc2ccc(F)cc2s1 | inactive |
| CCN(CC)CCn1c2ccc(F)cc2c2nc(C)sc21 | inactive |
| Cc1ccc2nc3c(c(N)c2c1)CCN3C | inactive |
| CCOc1cc2[nH]c(=S)n(Cc3ccc(C(=O)NCCCN(CC)CC)cc3)c(=O)c2cc1OCC | inactive |

| SMILES | outcome |
| --- | --- |
| CC(C)CSc1ncc(-c2cccc(C(F)(F)F)c2)cn1 | inactive |
| CCN(CC)CCNC(=S)Nc1ccc2nc(N3CCN(CC)CC3)cc(C)c2c1 | inactive |
| CCN(CC)S(=O)(=O)c1ccc(Cl)c(C(=O)Nc2nnc(C)s2)c1 | inactive |
| CCNCCNC(=O)c1c(O)c2cccc3c2n(c1=O)CCC3 | inactive |
| Cc1nc2oc3c(=O)[nH]cnc3c2c2c1COC(C)(C)C2 | inactive |
| Cc1ccc2nc3c(c(Nc4ccc5c(c4)OCCO5)c2c1)CCC3 | inactive |
| Cc1cc(N2CCN(C)CC2)nc2ccc(NC(=S)NCCCN3CCc4ccccc4C3)cc12 | inactive |
| Cc1ccc(-c2nc(NCCN(C)C)c3ccccc3n2)cc1 | inactive |
| COc1ccc(-c2cc3nc(NCCCN(C)C)n(C)c(=O)c3s2)cc1OC | inactive |
| N=c1c(C(=O)NCCN2CCOCC2)cc2c(=O)n3ccccc3nc2n1CCc1ccccc1 | inactive |
| Cc1cc(Nc2ccc3c(c2)OCCO3)c2cccc(C)c2n1 | inactive |
| CCN(CC)Cc1cc(Nc2ccnc3cc(Cl)ccc23)ccc1O | inactive |
| CN(C)c1cc(NC(=O)CNC(C)(C)C)c2ccccc2n1 | inactive |
| COc1ccc2nc(C)cc(Nc3ccc(C)cc3)c2c1 | inactive |
| Cc1ccc2c(c1)c1nc3ccccc3nc1n2CCN1CCOCC1 | inactive |
| NC(=O)CN1CCN(CCN2C(=O)c3cccc4cccc(c34)C2=O)CC1 | inactive |
| COc1cc2c3c(cccc3c1)C(=O)N(CCN1CCCC1)C2=O | inactive |
| CCCN(CCC)CCCNC(=O)c1cc2c(=O)[nH]c3ccccc3c2s1 | inactive |
| CN1CCN(c2nc(-c3cccnc3)nc3ccccc23)CC1 | inactive |
| CCCN(CCC)c1nc(-c2ccccn2)nc2ccccc12 | inactive |
| O=C(CN1CCCCC1)n1c2ccccc2c2ccccc21 | inactive |
| CCN1CCN(C(=S)Nc2ccc3nc(N4CCN(CC)CC4)cc(C)c3c2)CC1 | inactive |
| CCCN(CCC)CCCNC(=O)c1cc2c(-c3ccc(OC)c(OC)c3)nn(C)c2s1 | inactive |

| SMILES | outcome |
| --- | --- |
| Cc1c(-c2cc(Br)ccc2O)nc2cc3c(cc2c1C)OCO3 | inactive |
| Cn1c(C(=O)NCCCN2CCOCC2)cc2c(=O)n(C)c3ccccc3c21 | inactive |
| COc1cccc2sc3cc(NCC[C@@H]4CCCN4C)ccc3c(=O)c12 | inactive |
| COc1cccc(-c2cc3nc(NCCCN(C)C)n(C)c(=O)c3s2)c1 | inactive |
| COc1ccccc1C(=O)C(O)c1ccccc1OC (stereo unspecified) | inactive |
| COc1ccccc1Nc1nc(NCCCN(C)C)nc(N)c1[N+](=O)[O-] | inactive |
| Cc1ccc(S(=O)(=O)NCCCNS(=O)(=O)c2ccccc2[N+](=O)[O-])cc1 | inactive |
| O=c1c2ccccc2oc2ccc(NCCCN3CCOCC3)cc12 | inactive |
| CCCN1CCN(CCCNC(=S)Nc2ccc3nc(N4CCN(CC)CC4)cc(C)c3c2)CC1 | inactive |
| O=S(=O)(c1ccc(-c2nnc(SCc3ccccc3)o2)cc1)N1CCCC1 | inactive |
| CCN1CCN(c2cc(C)c3cc(NC(=S)N4CCCC(C)C4)ccc3n2)CC1 (stereo unspecified) | inactive |
| CCN1CCN(c2cc(C)c3cc(NC(=S)N4CCCCC4)ccc3n2)CC1 | inactive |
| CCn1c(=N)c(C(=O)NC)cc2c(=O)n3cccc(C)c3nc21 | inactive |
| CN(C)CCCN(C(=O)c1ccco1)c1nc(-c2ccc(Cl)cc2)cs1 | inactive |
| COc1cc2[nH]c3c(=O)n(CCN4CCCCC4)cnc3c2cc1OC | inactive |
| CCN1CCN(c2ccc(Nc3ccnc4ccccc34)cc2)CC1 | inactive |
| Cc1nc2ccccc2c2oc(C(=O)N3CCC(N4CCCCC4)CC3)cc12 | inactive |
| CN(C)CCCNc1ncnc2sc(-c3ccccc3)cc12 | inactive |
| CN(C)CCNC(=O)c1cccc(-c2cnc3c(NC=O)cc(-c4ccc(C(=O)N5CCOCC5)cc4)cn23)c1 | inactive |
| O=C1C(c2ccc(F)cc2)N(C2CCCCC2)C(=O)CN1C1CCCC1 (stereo unspecified) | inactive |
| COc1ccc2cc3cc(C(=O)NCCCN4CCOCC4)oc3nc2c1 | inactive |
| CCOC(=O)c1cnc2c(ccc3ccccc32)c1NCCCN(C)C | inactive |
| Cc1cc2ccc3ccccc3c2cc1CN(C)C | inactive |

| SMILES | outcome |
| --- | --- |
| CN(C)CCCNc1c2ccccc2nc2ccccc12 | inactive |
| COc1ccc2nc(-c3ccc(N)cc3)[nH]c2c1 | inactive |
| Cc1ccc2nc3c(c(N)c2c1)CCN3c1ccccc1 | inactive |
| CCN(CC)CCNc1nc(SC)nc2sc3c(c12)CCN(C)C3 | inactive |
| CC(C)NC1CCC(Nc2ccnc3cc(Cl)ccc23)CC1 (stereo unspecified) | inactive |
| CN(C)CCNC(=O)c1cccc(-c2cnc3c(NC=O)cc(-c4ccc(F)cc4)cn23)c1 | inactive |
| CN(C)CCNc1cc(-c2ccncc2)nc2ccccc12 | inactive |
| COc1ccc(Nc2nc(N3CCCCC3)nc3ccccc23)c(OC)c1 | inactive |
| Cn1c2ccc(F)cc2c2ncn(CCCN(CCO)CCO)c(=O)c21 | inactive |
| NC(=O)C1CCN(c2nc(-c3cccnc3)cs2)CC1 | inactive |
| CC(=O)Nc1ccc2cc3ccc(NC(C)=O)cc3nc2c1 | inactive |
| CN1CCN(CCCNC(=O)c2cc3c(-c4ccc(Cl)cc4)nn(C)c3s2)CC1 | inactive |
| c1ccc2c(c1)[nH]c1c(N3CCN(C4CCCCC4)CC3)ncnc12 | inactive |
| CN(C)CCNC(=O)c1c(NC(=O)c2ccccc2)sc2c1CCCC2 | inactive |
| Cc1cccc(Cn2c(Sc3nc(C)cs3)nc3c2c(=O)[nH]c(=O)n3C)c1 | inactive |
| CN1CCCN(c2cc(-c3ccc4ccccc4c3)nc3ccnn23)CC1 | inactive |
| CC(C)N1CCc2c(sc(NC(=O)c3ccc(C(=O)c4ccccc4)cc3)c2C(N)=O)C1 | inactive |
| O=C(NCCCN1CCOCC1)c1cnn2c(-c3ccccc3)cc(-c3ccccc3)nc12 | inactive |
| Cc1cccn2c(=O)c3cc(C(=O)NCCc4ccccc4)c(=N)n(CCCn4ccnc4)c3nc12 | inactive |
| CCOC(=O)c1cnc2c(C)c(Cl)ccc2c1NCCCN1CCOCC1 | inactive |
| COc1ccc(C)c2sc(N(CCN(C)C)C(=O)c3ccc4ccccc4c3)nc12 | inactive |
| CCN(CC)CCCNc1nc2cc(OC)c(OC)cc2c2nc(-c3cccnc3)nn12 | inactive |
| COc1ccc2cc3cc(C(=O)NCCCN4CCC(C)CC4)oc3nc2c1 | inactive |

| SMILES | outcome |
| --- | --- |
| Cc1nc2ccccc2c2oc(C(=O)NCCN3CCCCC3C)cc12 (stereo unspecified) | inactive |
| CCN(CC)CCNC(=O)c1cc2c(=O)n(C)c3ccccc3c2n1C | inactive |
| CC(N)c1csc(Nc2nncc3ccccc23)n1 (stereo unspecified) | inactive |
| COc1ccc(CCn2c(=N)c(C(=O)NCC3CCCO3)cc3c(=O)n4cccc(C)c4nc32)cc1OC (stereo unspecified) | inactive |
| O=C(Nc1cccc([N+](=O)[O-])c1)c1cc(S(=O)(=O)N2CCOCC2)cs1 | inactive |
| CCOC(=O)c1c(C)n(C)c2ccc(OCC(O)CN3CCC(C)CC3)cc12 (stereo unspecified) | inactive |
| Cc1[nH]ccc2c1[nH]c1cc(=O)ccc12 | inactive |
| CCN(CC)CCCNC(=O)c1cc2c(=O)[nH]c3ccc(C)cc3c2s1 | inactive |
| CCN(CC)CCCNc1nc2cc(OC)c(OC)cc2c2nc(-c3ccccc3)nn12 | inactive |
| COc1cc(NCCCNC(C)C)c2nccc(C)c2c1 | inactive |
| O=C(Nc1cccc(Cl)c1)c1cc(S(=O)(=O)N2CCOCC2)cs1 | inactive |
| CCN(CC)CCN1CCN(c2cncc(-c3cccc(N)c3)n2)CC1 | inactive |
| O=C(Nc1nnc(COc2ccc(F)cc2)s1)c1ccco1 | inactive |
| Oc1ccc(Nc2ccnc3cc(Cl)ccc23)cc1 | inactive |
| Cc1nc2nc(C)c(C)nc2nc1C | inactive |
| CCN(CC)CCNc1ccc(CO)c2sc3ccccc3c(=O)c12 | inactive |
| COc1cc2nc(NCCCN3CCN(C)CC3)n3nc(-c4ccccc4)nc3c2cc1OC | inactive |
| Cc1ccc(-c2nc(NCCN3CCOCC3)c3ccccc3n2)cc1 | inactive |
| c1ccc(-c2nc(NCCCn3ccnc3)c3oc4ccccc4c3n2)cc1 | inactive |

From PubChem BioAssay AID651692 (Broad Institute, 2012)
